# Screening results deposited in PubChem by National Center for Advancing Translational Sciences (NCATS).
# Most compounds without a hit are left out; they make up all but 0.45% or so of the library.
# EPAC1 agonist: qHTS for Agonist of cAMP-regulated guanine nucleotide exchange factor 3 (EPAC1): primary screen. Rap guanine nucleotide exchange factor 3 (Homo sapiens), O95398. EPAC1 agonist qHTS, biochemical assay; response scale: 100% = response to 6.5 mM cAMP. Potency, µM (highest dose often 154 µM), for the others: top-dose activation, usual class: activators. hit rate 0.073% among 360,000. AID 720707, 2013; also: nearly all actives have a fitted effect of over 60% in size
#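 Fluorescent GDP-exchange assay: 100 nM EPAC1 with 250 nM Rap1B preloaded with BODIPY-GDP and 50 uM GDP; compounds tested as concentration series, 5 min at room temperature, then read every 5 min for 30 min (ex 480/em 540 nm); normalized to 6.5 mM cAMP.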
# USP2a inh: qHTS Assay for Inhibitors of Ubiquitin-specific Protease USP2a Using CHOP2 as the Reporter; hit rate 0.01% among 330,000; Potency, µM (doses to about 38.3 µM), inactives show top-dose activity change, negative = inhibition, hits mostly inhibitors; AID 463254, 2010; Ubiquitin carboxyl-terminal hydrolase 2 (Homo sapiens), O75604; USP2 core, Ub-CHOP2 coupled fluorogenic reporter, 485/531;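 also: plate controls were DMSO wells for no effect and full inhibition by NEM control for full effect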
#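 USP2 core (10nM final) preincubated 30min RT with compound in 20mM Tris-HCl pH 8.0, 2mM CaCl2, 2mM beta-mercaptoethanol, 0.05% CHAPS; 25nM Ub-CHOP2 plus 25nM reporter substrate added, fluorescence (Ex485/Em531) read after 60min.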
# EPAC2 antagonist: qHTS for Antagonist of cAMP-regulated guanine nucleotide exchange factor 2 (EPAC2): primary screen; EPAC2 GEF exchange of Rap1B-BODIPY-GDP, fluorescence; Potency, µM (titrated, usually from 114 µM), inactives show at the highest dose activity, negative = inhibition, most hits filed as inhibitors; hit rate 0.18% among 360,000; AID 720708, 2013; also: % is scaled to controls: 0 for no effect and ±100 for the full control effect; nearly all actives have a fitted effect of over 45% in size
# Target sequence (Q8WZA2 whole entry, looked up): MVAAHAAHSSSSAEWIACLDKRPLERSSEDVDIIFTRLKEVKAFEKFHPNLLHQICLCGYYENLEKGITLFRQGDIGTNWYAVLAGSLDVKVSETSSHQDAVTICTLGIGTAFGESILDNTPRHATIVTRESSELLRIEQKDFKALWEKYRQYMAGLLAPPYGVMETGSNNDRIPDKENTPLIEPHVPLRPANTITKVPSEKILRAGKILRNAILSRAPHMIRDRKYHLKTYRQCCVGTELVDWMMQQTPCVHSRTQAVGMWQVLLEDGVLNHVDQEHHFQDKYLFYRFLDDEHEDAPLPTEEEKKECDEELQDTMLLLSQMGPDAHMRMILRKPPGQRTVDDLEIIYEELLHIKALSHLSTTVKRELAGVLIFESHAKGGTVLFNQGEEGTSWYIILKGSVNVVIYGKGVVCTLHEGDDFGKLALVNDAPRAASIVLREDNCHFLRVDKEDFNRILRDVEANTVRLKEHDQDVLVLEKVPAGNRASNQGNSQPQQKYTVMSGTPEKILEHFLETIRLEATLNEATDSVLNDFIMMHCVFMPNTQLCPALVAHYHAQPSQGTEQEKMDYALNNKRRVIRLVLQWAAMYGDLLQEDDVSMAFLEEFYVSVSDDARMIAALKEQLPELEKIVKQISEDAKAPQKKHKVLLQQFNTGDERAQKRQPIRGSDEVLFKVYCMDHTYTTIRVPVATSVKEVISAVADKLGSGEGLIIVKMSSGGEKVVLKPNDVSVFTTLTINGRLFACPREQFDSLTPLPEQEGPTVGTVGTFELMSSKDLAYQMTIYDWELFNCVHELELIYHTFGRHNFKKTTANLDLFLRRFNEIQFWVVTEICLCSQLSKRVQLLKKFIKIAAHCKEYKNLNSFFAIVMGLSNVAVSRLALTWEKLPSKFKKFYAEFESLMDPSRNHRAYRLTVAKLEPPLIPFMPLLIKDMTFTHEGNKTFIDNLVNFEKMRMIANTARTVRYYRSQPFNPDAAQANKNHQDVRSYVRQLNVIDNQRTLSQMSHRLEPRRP
# EPAC2 agonist: qHTS for Agonist of cAMP-regulated guanine nucleotide exchange factor 4 (EPAC2): primary screen. Potency, µM (doses to about 154 µM), for the others: top-dose activation, hits mostly activators. Rap guanine nucleotide exchange factor 4 (Homo sapiens), Q8WZA2. AID 720711, 2013. EPAC2 activation, biochemical qHTS; response scale: 100% = 6.5 mM cAMP response. hit rate 0.079% among 360,000; also: nearly all actives have a fitted effect of over 50% in size
#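 Compounds were added across a concentration range to EPAC2 (100 nM), RAP1B-BODIPY-GDP (250 nM) and GDP (50 uM). After 5 min at room temperature, fluorescence was recorded at 5-min intervals for 30 min.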
# USP1-UAF1 inh: Inhibitors of USP1/UAF1: Primary Screen; recombinant USP1/UAF1, Ub-Rhodamine cleavage fluorescence; AID 743255, 2014; Ubiquitin carboxyl-terminal hydrolase 1 (Homo sapiens), O94782; Potency, µM (doses to about 57.1 µM), for inactives: at the top dose activity change, negative = inhibition, usual class: inhibitors; hit rate 0.23% among 390,000; also: % is scaled to controls: 0 for no effect and ±100 for the full control effect; nearly all actives have a fitted effect of over 60% in size
#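 USP1/UAF1 complex at 1 nM was preincubated with compound for 15 min at room temperature, then Ub-Rho substrate (150nM final) was added. Fluorescence (480/540 nm) was read kinetically, 6 reads every 60 seconds.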
# EPAC1 antagonist: qHTS for Antagonist of cAMP-regulated guanine nucleotide exchange factor 3 (EPAC1): primary screen | Rap guanine nucleotide exchange factor 3 (Homo sapiens), O95398 | EPAC1 GEF assay, Rap1b-BODIPY-GDP exchange fluorescence | Potency, µM (titrated, usually from 115 µM), without a hit: at the highest dose activity change, negative = inhibition, actives largely listed as inhibitors | hit rate 0.14% among 360,000 | AID 720709, 2013;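 also: plate controls were vehicle for no effect and positive control for full effect; nearly all actives have a fitted effect of over 50% in size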
# * marks the source's active call; other numbers are inactive results; ? = inconclusive; / = no result shown; + = active, no number. Calls follow the shape of the dose curve; as a rule, active = well fitted curve in the direction sought with a large enough effect; inconclusive = small, poorly fitted or top-dose-only effect, or another doubt; inactive = no such curve, though single readings can be large; an effect the other way counts as inactive or inconclusive. Potency is read from the fitted curve at half-maximal effect.
SMILES,EPAC1 agonist,USP2a inh,EPAC2 antagonist,EPAC2 agonist,USP1-UAF1 inh,EPAC1 antagonist
NS(=O)(=O)c1ccc(N/N=C/c2ccc(C(=O)O)cc2)c([N+](=O)[O-])c1,-8%,-2%,?,7%,-21%,-25%
Cc1ccc(N2C(=O)c3cccc4c(C(=O)O)ccc(c34)C2=O)cc1,/,1%,/,/,/,/
CN(C(=O)CCc1nc(-c2ccccc2F)no1)c1ccc(Cl)cc1,/,/,/,/,-1%,/
COc1cccc(Cn2c(=O)sc3ccccc3c2=O)c1,15%,0%,-25%,15%,-12%,-29%
CCOc1c(O)ccc(/C=C2\SC(=S)NC2=O)c1[N+](=O)[O-],-1%,-2%,56µM*,2%,?,-21%
CN(C)c1ccc(/C=C/C(=O)c2ccc(O)cc2)cc1,?,/,32%,21%,25µM*,48%
CN(C)c1ccc(/C=C/C(=O)c2cccnc2)cc1,11%,15%,-11%,15%,28µM*,11%
O=C(NCc1ccccc1)C(C1CC1)n1c(=O)c(-c2cc3ccccc3[nH]2)nc2ccccc21 (stereo not drawn),15%,/,-3%,13%,/,-9%
Cn1c(=O)c(Nc2ccc(Cl)cc2)c2c3c(cccc31)C(=O)c1ccccc1-2,?,?,63%,112µM*,10µM*,11%
O=C(O)c1cccc2c1C(=O)c1ccccc1-2,5%,-5%,5%,13%,-19%,-10%
COc1ccccc1NC(=O)C1=C(C)Nc2nc(SCc3ccccc3)nn2C1c1cccs1 (stereo not drawn),/,/,/,/,-22%,/
CCC(Sc1ncnc2c1nnn2-c1ccc(F)cc1)C(=O)OC (stereo not drawn),-5%,1%,2%,-2%,3%,10%
CC(C)CC1C(=O)N(Cc2cn(CCC3OCCO3)nn2)CCS(=O)(=O)N1Cc1ccc(-c2ccc(F)cc2)cc1 (stereo not drawn),-15%,/,13µM*,1%,-17%,-8%
CN1\C(=C/C=C/C=C/C=[N+](C)C)C(C)(C)c2ccccc21,56µM*,?,-28%,15%,25µM*,-10%
Cc1ccc(NC(=O)C2CCCN(S(=O)(=O)c3ccc4c(c3)CCCC(=O)N4)C2)cc1N(C)C (stereo not drawn),/,/,/,/,-31%,/
COc1ccc(OCCC(=O)OCC(=O)Nc2ccc(S(=O)(=O)N3CCOCC3)cc2)cc1,-4%,3%,-7%,14%,1%,?
CC(=O)Nc1nonc1NC(C)=O,-2%,0%,4%,3%,-15%,10%
Cc1cnc(CN(C)C(=O)C2CCC(=O)N(CCc3ccc(Cl)cc3)C2)[nH]1 (stereo not drawn),12%,/,-9%,23%,-11%,5%
CCCCn1nnnc1C(c1cc2ccccc2o1)N1CCN(c2cc(C)nc3ccccc23)CC1 (stereo not drawn),-7%,/,?,-1%,/,-4%
CC(C)(Sc1ccc(CCN(CCCCC2CCCCC2)C(=O)NC2CCCCC2)cc1)C(=O)O,-21%,1%,56µM*,-13%,?,-11%
CC(C)CSC1=NSC2=NC(=O)/C(=C\c3coc4ccccc4c3=O)C(=N)N12,162%,?,4%,?,4.5µM*,54%
COc1ccc(CCn2c(O)cc3nn(-c4nc5ccccc5s4)c(=O)c-3c2C)cc1,-12%,?,13%,-16%,?,50µM*
S=c1[nH]nc(-c2c[nH]c3ccccc23)o1,9%,4%,-1%,2%,-21%,-22%
COc1ccccc1C(C(=O)c1ccccc1)c1ccc(O)cc1 (stereo not drawn),3%,/,56µM*,1%,/,-16%
O=C1C(Cl)=C(Nc2ccccc2)C(=O)c2ccccc21,6%,2%,4%,-1%,-25%,-5%
SMILES,EPAC1 agonist,USP2a inh,EPAC2 antagonist,EPAC2 agonist,USP1-UAF1 inh,EPAC1 antagonist
COc1ccc(/C=N/Nc2ccc(C(=O)O)cc2)cc1Br,4%,-1%,56µM*,-1%,-33%,5%
COc1ccc([C@H]2N[C@]3(CCCN(Cc4ccc(Cl)cc4)C3=O)[C@H]3C(=O)N(Cc4ccccc4)C(=O)[C@@H]23)cc1,6%,/,5%,8%,-21%,18%
CC(=O)Nc1cc(OC(C)=O)c2nonc2c1OC(C)=O,-4%,-1%,4%,8%,4µM*,?
CC(=O)OCCCNc1cc(SCc2ccco2)c2nonc2c1[N+](=O)[O-],9%,0%,-9%,-5%,0%,?
CC1=Nc2ccc(C)cc2/C1=C/c1c(N)n2c(S(=O)(=O)C(C)C)nsc2nc1=O,-22%,-1%,-5%,-11%,-25%,50µM*
CCc1cccc(CC)c1N1C(=O)C2=C(SCCCS2)C1=O,100µM*,/,-7%,112µM*,?,-2%
Cc1noc(C)c1C(=O)N1CCC1(C)C(=O)NS(=O)(=O)c1ccc(F)cc1F (stereo not drawn),-2%,/,0%,0%,/,-3%
COc1cccc(CNc2ccc(S(=O)(=O)Nc3nccs3)cc2)c1O,9%,-2%,?,8%,-8%,-13%
Cc1cc(-c2ccc(C)c(S(=O)(=O)NC(c3cccs3)C(C)C)c2)on1 (stereo not drawn),/,/,/,/,-11%,/
O=S(=O)(Nc1cc2nc3ccccc3nc2n1Cc1ccccc1)c1ccc(Cl)cc1,-31%,7%,?,27%,25µM*,?
C=CCN1C(=O)/C(=C\C=C2\N(C)c3ccccc3C2(C)C)SC1=S,6%,6%,204%,20%,?,10%
CN(CC(=O)Nc1ccc(Cl)c(C(F)(F)F)c1)C(=O)c1ccc2c(c1)OCCO2,79µM*,2%,-13%,1%,-25%,-13%
CN(C)c1ccc(C=c2c3cc(O)ccc3n3c2cc(-c2ccccc2)[n+]3C)cc1,-4%,/,-16%,4%,28µM*,-30%
COc1ccc(CCNC(=O)Cc2c(C)c3cc4c(C)coc4cc3oc2=O)cc1OC,/,/,/,/,-22%,/
Cc1nc2cc(NC(=O)N3CCN(c4ccccn4)CC3)ccc2o1,9%,/,-3%,-1%,-8%,-3%
